High-throughput results as filed in PubChem.
Shown are actives, neighbours in structure and some others; about 4.7% of the full set was active somewhere.
TRHR ag – qHTS for Small Molecule Agonists and Allosteric Enhancers of Human TRH Receptor: Primary Screen for Agonists; activation, % at 2 µM; Thyrotropin-releasing hormone receptor (Homo sapiens), P34981; hit rate 0.18% among 360,000; TRHR cells, calcium flux fluo-8, FDSS agonist mode
Target sequence (P34981 whole entry, looked up): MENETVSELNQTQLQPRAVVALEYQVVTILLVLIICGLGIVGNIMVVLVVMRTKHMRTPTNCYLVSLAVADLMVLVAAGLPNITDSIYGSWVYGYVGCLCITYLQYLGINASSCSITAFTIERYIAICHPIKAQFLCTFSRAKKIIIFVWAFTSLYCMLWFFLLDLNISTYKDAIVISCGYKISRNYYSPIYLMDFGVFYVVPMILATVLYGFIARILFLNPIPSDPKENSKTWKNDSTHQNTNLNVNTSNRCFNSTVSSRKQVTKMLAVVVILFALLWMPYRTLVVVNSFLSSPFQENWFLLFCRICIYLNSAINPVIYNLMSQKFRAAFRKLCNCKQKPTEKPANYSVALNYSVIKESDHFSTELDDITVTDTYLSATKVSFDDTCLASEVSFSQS
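TRHR-expressing cells loaded with fluo-8 calcium dye; 23 nL library compound pin-transferred, kinetic FDSS fluorescence (Ex 480/Em 530) recorded about 180 s for agonist-induced calcium release, before a 10 nM TRH EC20 addition for potentiator mode.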
D1 potentiator – Potentiators of Human D1 Dopamine Receptor: qHTS; D(1A) dopamine receptor (Homo sapiens), P21728; HEK293 TREx D1 cells, calcium flux, dopamine EC20 potentiation; potentiation, % at 10 µM; hit rate 0.036% among 360,000; AID 504651, 2011; in the data active = potentiation above about 30%
TRHR PAM – qHTS for Small Molecule Agonists and Allosteric Enhancers of Human TRH Receptor: Primary Screen for Enhancers; Thyrotropin-releasing hormone receptor (Homo sapiens), P34981; TRHR cells, fluo-8 calcium fluorescence, EC20 TRH enhancement; enhancement, % at 2 µM; hit rate 0.66% among 360,000; in the data active = enhancement above about 30%
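TRHR-expressing cells loaded with fluo-8 calcium dye were read kinetically (ex 480/em 530) during compound addition, then stimulated with an EC20 of TRH (10 nM final). Enhancement of the Gq-mediated intracellular calcium response was scored.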
D1 antagonist – Antagonist of Human D 1 Dopamine Receptor: qHTS; activity change, negative = inhibition, % at 10 µM; HEK293 TREx D1 cells, calcium flux, dopamine EC80; stronger effect = lower value; AID 504652, 2011; D(1A) dopamine receptor (Homo sapiens), P21728; hit rate 3.2% among 360,000; in the data active = activity change below about -30%
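After overnight tetracycline induction at 30 C, force-coupled D1 HEK293 cells took up a no-wash calcium dye at room temperature. Compounds were added and monitored 180 s, and the response to EC80 dopamine was then recorded.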
D1 agonist – Allosteric Agonists of the Human D1 Dopamine Receptor: qHTS; activation, % at 2 µM; hit rate 1% among 360,000; D(1A) dopamine receptor (Homo sapiens), P21728; HEK293 T-REx D1 cells, calcium flux, agonist mode
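Tetracycline-induced HEK293 TREx D1 cells, force-coupled to calcium signalling, were dye-loaded with a no-wash calcium kit. Compound was pin-added after a 10 s baseline. Fluorescence was read kinetically at 1 cycle/s for 180 s, with calcium rises flagged as agonism.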
Large screens that a line does not name were inactive; ! = not active in a repeat. Cut-off read from the data, not from the text of the source, unless noted: active = activation above about 30%; inactive = the rest.

CCCCCn1c(=N)n(CC(O)COc2cccc(C)c2)c2ccccc21 (configuration not stated)	D1 agonist 59.5
Cc1nn(CC(=O)NCCN2CCCCCC2)c(=O)c2nn(-c3ccccc3)c(C)c12	none
COc1ccc(/C=N/Nc2ccc([N+](=O)[O-])cc2)cc1Cn1cc([N+](=O)[O-])cn1	none (no result: D1 antagonist)
Cc1ccc(C)c(Cn2c3ccccc3c3cnn(CC(=O)NC4CCC(C)CC4)c(=O)c32)c1 (configuration not stated)	none
Cc1cc(C)c(Cn2c(=O)n(Cc3ccccc3)c(=O)c3c(C)c(C)sc32)c(C)c1	none
CN1C(=O)c2ccccc2Sc2ccc(NC(=O)NCc3cccc(Cl)c3)cc21	none
COc1ccc2cc1Oc1ccc(cc1)CC1c3c(cc(OC)c4c3Oc3cc5c(cc3O4)CCNC5C2)CCN1C (configuration not stated)	D1 antagonist -41
CC(=O)Oc1c(C)cc(Cl)cc1C(=O)Nc1ccc([N+](=O)[O-])cc1Cl	D1 agonist 33.7
COCCN1CCN(Cc2cn(C)nc2-c2cccc(Cl)c2)CC1	none
COc1ccc(C(=O)Nc2ccc(SC(F)F)cc2)cc1	D1 agonist 46
Cc1cc2c(s1)c1cnn(Cc3cc(F)c(F)cc3F)c(=O)c1n2C	none
Cc1c2ccccc2nc2c(F)c(N(C)C)c(F)c(F)c12	TRHR ag 40, D1 agonist 62
CC(C)C(c1nnnn1C1CCCCC1)N1CCc2ccccc21 (configuration not stated)	none
COc1ccc(NC(=O)C2CCCN(c3nnc(C)c4c(C)n(-c5ccccc5)nc34)C2)cc1Cl (configuration not stated)	none
CCOC(=O)C1CCCN(C(=O)CC(C)c2ccccc2)C1 (configuration not stated)	D1 antagonist -32.5
c1nc2sc3c(c2c2nnnn12)CCCC3	none
Cc1ccc(CNC(=O)C2CCN(c3nc4ccccc4n(C)c3=O)CC2)cc1	none
Cc1c2ccccc2nc2c(F)c(NC(C)C)c(F)c(F)c12	TRHR ag 40, D1 agonist 64
CCN(C(=O)CCS(=O)(=O)c1cccc2nsnc12)c1cccc(C)c1	D1 antagonist -57!
O=C(NNC(=S)Nc1ccccc1C(F)(F)F)C1CC1	D1 antagonist -37
CCSc1nnc(NC(=O)c2c(-c3ccccc3Cl)noc2C)s1	none
Cn1cnc2c(=O)oc3ccc(S(=O)(=O)N4CCN(c5cccc(Cl)c5)CC4)cc3c21	none
COC(=O)c1c(-c2ccc(Cl)cc2)noc1N1CCN(c2cccc(C)c2C)CC1	none
O=C(/C=C/Nc1ccc(F)c(Cl)c1)c1ccco1	D1 antagonist -36.6
Cc1c(C)c2ccc(Oc3ccc([N+](=O)[O-])cc3C(F)(F)F)c(C)c2oc1=O	D1 antagonist -33.3
COc1ccc(COC(=O)c2c(C)nn(-c3ccccc3)c2Cl)cc1	D1 antagonist -37
S=C(Nc1ccccc1)NC1CCN(Cc2ccccc2)CC1	none
Cc1cccc(NC(=O)c2sc3nc(-c4ccccc4)cn3c2C)n1	none
O=S(=O)(c1ccc2[nH]ccc2c1)N1CCCCCC1	D1 antagonist -30
O=C(c1ccccc1)N1CCN(Cc2c[nH]c3ccccc23)CC1	none
O=C(Nc1ccccc1C(F)(F)F)c1ccc(F)c(S(=O)(=O)N2CCc3ccccc3C2)c1	none
CC(NCC(O)COc1ccc(Br)cc1)c1ccccc1 (configuration not stated)	none
C#CCOCCOCCOCCNc1nc(N2CCN(C(=O)CCCCCCCCCCNC(=O)[C@@H](CCC(=O)O)n3cc(CCCCCN)nn3)CC2)nc(N2CCN(C(=O)CCCCCCCCCCNC(=O)[C@H](CCCCN)n3cc(C[C@@H](C)CC)nn3)CC2)n1	D1 potentiator 44, D1 agonist 65
CC1(C)CC(NCCN2CCN(C3=CC(=C(C#N)C#N)CC(C)(C)C3)CC2)=CC(=C(C#N)C#N)C1	none
CCOC(=O)c1cccc(NC(=O)c2ccc3snnc3c2)c1	none
Cc1occc1C(=O)N(C)CC1CCCN(CCc2ccccc2F)C1 (configuration not stated)	D1 antagonist -31.7
CC1(C)CC(NC(=O)c2sc3cc(Cl)ccc3c2Cl)CC(C)(C)N1	D1 antagonist -37.4
CCCCC#Cc1cncc(C(=O)NN)c1	D1 antagonist -54.3
CCN(CCCNc1ncnc2nc[nH]c12)c1cccc(C)c1	D1 antagonist -36
CN(C)c1c2ccccc2nc2c(F)c(F)c(F)c(F)c12	none
Cc1nc2sccn2c(=O)c1S(=O)(=O)NCc1ccccc1Cl	none
N#C/C(=C\c1ccc(N2CCCCC2)o1)C(N)=O	D1 agonist 37
Cc1ccc(S(=O)(=O)N2CCOCC2)cc1C(=O)Nc1ccc(C(N)=O)cc1	D1 antagonist -32
CCN1CCN(c2cc(=O)n(Cc3ccc(F)cc3)c(=O)[nH]2)CC1	none
COc1ccc(Cl)cc1NC(=O)N1CCN(S(=O)(=O)c2ccc3c(ccn3C)c2)CC1	none
CC(C)N1CCc2c(sc(NC(=O)c3ccc4ccccc4c3)c2C(N)=O)C1	TRHR ag 30.7
O=C(CCCSc1nnnn1-c1cccc2ccccc12)c1ccc(F)cc1	D1 antagonist -47, D1 agonist 62
COc1ccc(S(=O)(=O)NNC(N)=S)cc1	TRHR PAM 31
CCc1ccccc1NC(=O)c1cnn2c(C(F)(F)F)cc(-c3ccc(OC)c(OC)c3)nc12	none
CSCCC(/C(O)=C(\C#N)c1nc2ccccc2[nH]1)N1C(=O)c2ccccc2C1=O (configuration not stated)	D1 antagonist -30.9
Nc1nccnc1C(=O)OCC(=O)NCCc1ccc(Cl)cc1	D1 antagonist -47
CSCCC(NC(=O)c1ccc(Cl)cc1)C(=O)OCC(=O)Nc1ccc(C#N)cc1 (configuration not stated)	D1 antagonist -40
Cc1ccc(CNC(=O)COC(=O)c2ccc(S(=O)(=O)N3CCCC3)cc2)cc1	D1 antagonist -30.4
Cc1ccc(-c2nc(N)sc2CC(=O)OCC(=O)NCCC(C)C)cc1	D1 antagonist -57.1
O=S(=O)(NCc1ccc2c(c1)OCO2)c1cccc2cccnc12	D1 antagonist -52
CC(C)N1C(=O)CCC1C(=O)N1CCN(c2ccc(F)cc2)CC1 (configuration not stated)	none
COc1ccc(C(=O)NC(=S)Nc2ccccc2N2CCOCC2)cc1[N+](=O)[O-]	none
COc1ccc2c(=O)c(Oc3ccc(C(=O)O)cc3)c(C(F)(F)F)oc2c1	D1 antagonist -30.3
